# Screening data (PubChem BioAssay)
# Shown are actives, neighbours in structure and some others; about 3.5% of the full set was active somewhere.
# Sm TGR block = blocks Schistosoma mansoni thioredoxin glutathione reductase | Q962Y6 | purified TGR, DTNB reduction, TNB absorbance 405 nm | Potency, µM (titrated, usually from 114 µM), inactives show at the top dose activity change, negative = inhibition, hits mostly inhibitors | 3% of 360,000 active | AID 485364; note: % is set by controls: 0 for no effect and ±100 for the full control effect; nearly all actives have a fitted effect of over 60% in size
#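 TGR 20 nM + NADPH 100 uM (dispensed conc.), cpd preinc 15 min RT; start with NADPH (500 uM addition) then DTNB (15 mM addition). Kinetic TNB absorbance, 405 nm filter. Four-parameter Hill fit across titration.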
# LmPK inhibitor = inhibitors of Leishmania mexicana pyruvate kinase. Q27686. purified LmPK, Kinase-Glo ATP luminescence, 1 h. Potency, µM (doses to about 57.5 µM), for inactives: at the top dose activity change, negative = inhibition, hits mostly inhibitors. 0.37% of 290,000 active. AID 1721; note: % is set by controls: 0 for no effect and ±100 for the full control effect
# Target sequence (Q27686 whole entry, looked up): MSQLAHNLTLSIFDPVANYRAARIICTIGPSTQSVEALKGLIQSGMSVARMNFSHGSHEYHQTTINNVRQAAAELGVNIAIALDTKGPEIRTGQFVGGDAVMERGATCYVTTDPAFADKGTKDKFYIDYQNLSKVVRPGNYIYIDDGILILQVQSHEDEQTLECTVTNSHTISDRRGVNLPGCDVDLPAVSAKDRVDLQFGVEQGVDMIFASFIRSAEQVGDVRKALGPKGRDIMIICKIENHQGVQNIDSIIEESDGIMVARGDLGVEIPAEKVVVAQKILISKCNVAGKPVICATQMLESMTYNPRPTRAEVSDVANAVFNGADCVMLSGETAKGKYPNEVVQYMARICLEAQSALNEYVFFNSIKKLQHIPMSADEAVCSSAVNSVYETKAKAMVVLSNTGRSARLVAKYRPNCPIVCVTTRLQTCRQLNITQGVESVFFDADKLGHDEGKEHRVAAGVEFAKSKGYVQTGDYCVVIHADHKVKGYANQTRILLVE
#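 qHTS format; LmPK 0.1 nM; substrates PEP 0.5 mM and ADP 0.1 mM. One-hour room-temperature incubation, then coupled luciferase luminescence; 0.5 nM enzyme wells mark activation.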
# RE007 growth inh = less growth of the S. pombe RE007 Vpr strain | S. pombe RE007 Vpr strain, BacTiter-Glo ATP luminescence, 24 h | Potency, µM (doses to about 92.2 µM), for the others: at the highest dose activity change, negative = less growth, usual class: inhibitors | 0.21% of 360,000 active | AID 651644; active = well fitted falling curve with a large enough effect; inconclusive = small, poorly fitted or top-dose-only effect; inactive = no such curve, though single readings can be large or run the other way; note: % is set by controls: 0 for no effect and ±100 for the full control effect; nearly all actives have a fitted effect of over 50% in size
#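 Fission yeast strain RE007, carrying one chromosomally integrated HIV-1 vpr copy, was seeded at OD 0.01 in PMG+AL medium with 23 nL pinned compound. After 24 h at 30 °C and 99% humidity, viability was read by BacTiter-Glo luminescence.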
# FBPA Giardia inh = Giardia lamblia aldolase inhibition. A8B2U2. Potency, µM (highest dose often 59.6 µM), inactives show at the top dose activity, negative = inhibition, usual class: inhibitors. purified Giardia FBPA. 0.71% of 290,000 active; note: % is set by controls: 0 for no effect and ±100 for the full control effect; nearly all actives have a fitted effect of over 55% in size
#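 40 nM FBPA preincubated 10 min at RT with compound (up to 57.5 uM final), then substrate plus GAPDH/TPI/NAD/arsenate coupling and diaphorase/resazurin added. Fluorescence read after 20 min at RT, 525/598 nm.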
# NS1 inh = inhibitors of influenza NS1 protein function; Potency, µM (doses to about 46.1 µM), inactives show at the highest dose activity, positive = more growth; AID 2326; 0.4% of 270,000 active; calls by dose curve; note: actives are rising curves; nearly all actives have a fitted effect of over 50% in size
#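 OD600 was taken as the measure of yeast growth restored by compound in an NS1-expressing S. cerevisiae strain. Cells had been washed out of glucose medium and diluted 1:100 into galactose -URA medium, pH 6.0.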
# Tb PYK inh = blocks Trypanosoma brucei pyruvate kinase. TbPYK enzyme, Kinase-Glo Plus ATP luminescence, 45 min. Potency, µM (doses to about 76.8 µM), without a hit: at the top dose activity, negative = inhibition, usual class: inhibitors. 0.12% of 410,000 active; note: % is set by controls: 0 for no effect and ±100 for the full control effect; nearly all actives have a fitted effect of over 50% in size
#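 In this concentration-response screen, enzyme-free wells defined baseline while DMSO plates tracked drift. Each reaction combined TbPYK, substrate, compound and 130 uM ADP for 45 min at room temperature. Kinase-Glo Plus luminescence gave the signal.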
# Starred values were filed as active, the others as inactive; ? = inconclusive; / = no result given; [ ] = dose if it differs, or a comment. Unless noted, calls come from the whole dose curve; as a rule, active = well fitted curve in the direction sought with a large enough effect; inconclusive = small, poorly fitted or top-dose-only effect, or another doubt; inactive = no such curve, though single readings can be large; an effect the other way counts as inactive or inconclusive. Potency is the fitted concentration of half-maximal effect.
SMILES,Sm TGR block,LmPK inhibitor,RE007 growth inh,FBPA Giardia inh,NS1 inh,Tb PYK inh
C/C(=C\c1ccco1)C1C(C#N)=C(N)OC2=C1C(=O)CC(C)(C)C2 (stereo not drawn),35.5µM*,6.3%,2.3%,-24.4%,1.2%,-19.5%
CCn1c(SCC(=O)Nc2ccc3c(c2)OCO3)nc2c1c(=O)n(C)c(=O)n2C,7.3%,0.9%,0.5%,2.5%,-8.6%,-4.7%
COCCc1nn2c(=O)cc(COC(=O)c3ccc(Br)cc3)nc2s1,89.1µM*,/,/,/,/,2.7%
CCCCC1=CC2=C(c3ccco3)C(=O)C(C)(OC(=O)c3ccc(OC)cc3)C(=O)C2=CN1Cc1ccc(OC)cc1 (stereo not drawn),-2.0%,-6.8%[11.5 µM],/,?,-4.6%,/
Cc1ccnc(S(=O)(=O)Cc2ccc([N+](=O)[O-])cc2)n1,?,-4.6%,9.3%,3.3%,-2.9%,8.2%
CC1CCN(C(=O)/C(=C\c2cccs2)NC(=O)c2ccccc2)CC1,3.98µM*,-4.5%,-16.1%,-10.5%,-14.2%,-12.0%
Cc1cc(C)c2c(=O)cc(C(=O)Nc3sc4c(c3C#N)CCCC4)oc2c1,7.9%,/,/,/,/,-10.8%
COc1cc(/C=C/C(=O)O[C@H]2CC[C@]34C[C@]35CC[C@]3(C)[C@@H]([C@H](C)CCC=C(C)C)CC[C@@]3(C)C5CCC4C2(C)C)ccc1O (stereo partly drawn),/,/,/,/,/,0.0%
O=S(=O)(Nc1ccc(O)c(Sc2nc3ccccc3s2)c1)c1cc(Cl)ccc1Cl,-15.8%,/,/,/,/,-1.2%
O=C(O)c1cc(-c2ccc(/C=C3/SC(=S)N(Cc4ccccc4)C3=O)o2)ccc1Cl,25.1µM*,7.8%,2.5%,?,/,-13.4%
Cc1ccc(-c2cc(C(=O)NC3=NCCS3)c3cc(Br)ccc3n2)o1,2.82µM*,?,/,10.8%,?,/
CCCC(CCC)C(N)=O,/,/,/,/,/,-9.7%
S=C(NCc1ccco1)Nc1ccccc1,?,9.7%,-6.3%,2.5%,5.8%,3.2%
CCNC(C)Cc1ccc2c(c1)OCO2 (stereo not drawn),/,/,/,/,/,6.0%[157 µM]
Cc1ccc(CSCCC(=O)N2CCN(c3cc(C)ccc3C)CC2)cc1,-2.4%,/,/,/,/,-7.5%
COc1ccccc1-n1c(CNC(=O)c2cccc([N+](=O)[O-])c2C)n[nH]c1=S,1.4%,1.1%,9.4%,-17.0%,/,7.94µM*
CC(C)C(=O)Nc1nnc2n1CCS2,-0.9%,/,/,/,/,3.7%
NC(CSCc1ccccc1Cl)C(=O)O (stereo not drawn),15.8µM*,-1.9%,12.8%,-12.5%,/,-0.6%
COc1cc(NS(=O)(=O)c2ccc(NC(=S)NC(=O)c3ccco3)cc2)ncn1,39.8µM*,1.2%,-12.5%,14.0%,-1.4%,0.2%
Cc1nc2nc(NCc3ccc(Br)cc3)[nH]n2c(=O)c1Cc1ccccc1,2.7%,/,/,/,/,-2.1%
COc1ccc(N2CCN(c3oc(/C=C/c4ccc(F)cc4)nc3C#N)CC2)cc1,-2.3%,/,/,/,/,1.5%
CN(c1ccc(-c2csc(NC(=O)C3CC(=O)N(Cc4ccco4)C3)n2)cc1)S(C)(=O)=O (stereo not drawn),-26.2%,/,9.0%,/,/,-2.0%
Cc1ccc(S(=O)(=O)Cc2cc(F)c([N+](=O)[O-])cc2[N+](=O)[O-])cc1,1.78µM*,3.2%,?,-5.3%,-102.7%,-2.4%
CC1(C)N(O)C(c2ccc(C(=O)O)cc2)=[N+]([O-])C1(C)C,/,/,/,39.7µM*,/,/
Cc1oc(-c2ccccc2F)nc1CS(=O)CC(=O)NCc1ccccn1 (stereo not drawn),9.4%,-11.3%,5.7%,/,17.1%,0.0%
SMILES,Sm TGR block,LmPK inhibitor,RE007 growth inh,FBPA Giardia inh,NS1 inh,Tb PYK inh
Cc1oc(=O)c(NC(=O)c2ccccc2)cc1C(N)=O,-1.0%,-3.1%,-4.8%,-3.3%,/,2.9%
COC(=O)C1=C(O)/C(=C\c2ccc(CNC(=O)C(=O)Nc3ccc(C)cc3)o2)N=C1C,17.8µM*,3.4%,-12.6%,?,10.1%,-1.4%
O=C(/C=C/c1ccco1)N(Cc1ccc(F)cc1)C1CCS(=O)(=O)C1 (stereo not drawn),7.94µM*,0.5%,6.8%,0.5%,1.9%,-5.6%
CC(=O)c1ccc2c(c1)C1C=CCC1C(C(=O)O)N2 (stereo not drawn),?,-20.0%,-0.8%,0.2%,14.2%,-20.2%
COc1ccc(/C(N)=N/OC(=O)C2CCCCC2)cc1,89.1µM*,-4.3%,-3.1%,/,14.5%,-8.1%
Cc1[nH]n(-c2ccccc2)c(=O)c1C(c1ccccc1[N+](=O)[O-])C(C#N)C#N (stereo not drawn),8.91µM*,-9.8%,-10.8%,-21.0%,4.5%,-5.0%
O=C(CCl)N(CCCNC(=O)C(F)(F)F)c1ccc([N+](=O)[O-])cc1,2.82µM*,-4.6%,-1.7%,-0.4%,0.6%,-4.4%
CCN1CCN(C(=O)CS(=O)Cc2nc(-c3cccc(C)c3)oc2C)CC1 (stereo not drawn),39.8µM*,-2.1%,-17.2%,10.5%,2.8%,3.5%
CN(C(=O)NC(=O)C1=C(N2CCOCC2)/C(=C/c2ccccc2)CC1)S(C)(=O)=O,15.8µM*,1.3%,-3.0%,13.1%,-30.4%,-15.4%
Cc1ccc(NC(=O)Cn2c(CCC(=O)O)ccc2-c2cccs2)cc1Cl,25.1µM*,0.5%,43.5%,22.7%,/,-18.3%
COc1cccc(-n2c(=O)c3sccc3n(Cc3cc(=O)n4cc(Cl)ccc4n3)c2=O)c1,-1.4%,/,/,/,/,-8.0%
Cc1nc(SCC(=O)OC(C)(C)C)c2c3c(sc2n1)CCCC3,0.7%,/,/,/,/,1.6%
Cc1cccc(NC(c2ccccc2F)c2ccc3ccc(C)nc3c2O)n1 (stereo not drawn),5.01µM*,/,/,/,/,-0.9%
O=[N+]([O-])c1ccc(Cl)c([N+](=O)[O-])c1,2.24µM*,/,?,/,/,0.8%
Cc1ccc(SCc2cc(=O)c3c(=O)n(-c4ccccc4)[nH]c3[nH]2)cc1,-34.6%,0.4%,-3.1%,-10.2%,/,1.5%
CCCCn1c(SCC(=O)N2CCCCC2)nc2cc(S(N)(=O)=O)ccc21,19.6%[11.4 µM],12.0%,1.9%,-19.2%,-6.6%,11.5%
O=C(O)c1ccccc1Nc1ccc([N+](=O)[O-])c2nonc12,35.5µM*,-17.6%,-18.8%,-9.1%,6.0%,6.0%
CC(C)[C@@]1(NC(=O)[C@H]2C[C@H]3c4cccc5[nH]cc(c45)C[C@@H]3N(C)C2)O[C@]2(O)[C@H]3CCCN3C(=O)CN2C1=O (tested in a mixture with another compound),/,/,/,/,/,-0.4%
O=C(O)/C=C/c1cccc(NS(=O)(=O)c2ccccc2)c1,-4.2%,0.1%,3.6%,5.9%,5.2%,1.2%
